Only some compounds are listed: those with a hit (about 11% of all), similar ones and a draw of the others.
BAZ2B block: blocks human BAZ2B | actives 4.4% (n = 360,000) | AlphaScreen BAZ2B-H3K14Ac peptide displacement | Q9UIF8 | Potency, µM (titrated, usually from 114 µM), inactives show top-dose activity change, negative = inhibition, most hits filed as inhibitors; also: % is scaled to controls: 0 for no effect and ±100 for the full control effect; nearly all actives have a fitted effect of over 60% in size
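Multi-concentration screen (max 110 uM) measuring displacement of acetylated histone H3 peptide from BAZ2B by AlphaScreen, using 50 nM protein, 50 nM peptide and 10 ug/mL streptavidin donor plus Ni-chelate acceptor beads.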
G9a block: inhibitors of human histone lysine methyltransferase G9a | Q96KQ7 | G9a H3K9 monomethylation, AlphaScreen, 2 h | Potency, µM (top dose mostly 102 µM), without a hit: top-dose activity, negative = inhibition, hits mostly inhibitors | actives 8.8% (n = 350,000); also: % is scaled to controls: 0 for no effect and ±100 for the full control effect; nearly all actives have a fitted effect of over 75% in size
Target sequence (Q96KQ7 913-1193 limits assumed): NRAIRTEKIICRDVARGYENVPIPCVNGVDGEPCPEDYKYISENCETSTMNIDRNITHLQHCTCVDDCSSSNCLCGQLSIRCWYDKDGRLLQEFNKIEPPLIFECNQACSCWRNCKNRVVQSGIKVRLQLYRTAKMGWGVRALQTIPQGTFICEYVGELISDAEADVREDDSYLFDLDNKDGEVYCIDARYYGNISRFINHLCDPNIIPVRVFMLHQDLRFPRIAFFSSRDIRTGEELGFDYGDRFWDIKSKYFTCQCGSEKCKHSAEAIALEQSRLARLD
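Using a bead-based AlphaScreen, monomethylated H3K9 product from 2 h room-temperature reactions (G9a 20 nM, peptide 500 nM, SAM 20 uM) was detected with 0.5 ug/mL rabbit anti-H3K9me1 antibody.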
HP1b binding inh: blocks HP1-beta chromodomain binding to methylated histone tails. Potency, µM (top dose mostly 114 µM), for inactives: at the top dose activity change, negative = inhibition, hits mostly inhibitors. actives 0.56% (n = 390,000). P83916. AlphaScreen HP1-beta / biotin-H3K9me3 peptide binding; also: nearly all actives have a fitted effect of over 70% in size
Target sequence (P83916 whole entry, looked up): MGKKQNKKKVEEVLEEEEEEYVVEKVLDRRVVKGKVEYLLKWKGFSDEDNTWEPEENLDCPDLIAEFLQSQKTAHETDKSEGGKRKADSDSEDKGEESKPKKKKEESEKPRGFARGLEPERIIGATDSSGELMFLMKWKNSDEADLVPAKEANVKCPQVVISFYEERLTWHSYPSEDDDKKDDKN
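AlphaScreen: HP1-beta (50 nM) preformed 30 min with biotin-H3(1-18)K9me3 peptide (50 nM) in PBS pH 7.4, 0.01% Tween-20. Compound added for 30 min at RT, then streptavidin donor/nickel chelate acceptor beads (10 ug/mL) for 30 min.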
L3MBTL1 block: blocks human L3MBTL1; actives 0.66% (n = 230,000); AlphaScreen L3MBTL1–H3K9me1 peptide binding; Potency, µM (doses to about 57.1 µM), for inactives: top-dose activity, negative = inhibition, most hits filed as inhibitors; also: % is scaled to controls: 0 for no effect and ±100 for the full control effect; nearly all actives have a fitted effect of over 60% in size
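AlphaScreen proximity signal between nickel-chelate acceptor and streptavidin donor beads (final 10 ug/mL) reports binding of 50 nM L3MBTL1 to 75 nM biotin-H3 K9me1 peptide; complex incubated with compounds 30 min at room temperature; cefsulodin titration as control.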
JMJD2A Tudor: JMJD2A Tudor domain (human) inhibition; AlphaScreen JMJD2A-Tudor / H3K4me3 peptide binding; actives 4.4% (n = 390,000); Potency, µM (doses to about 114 µM), without a hit: at the top dose activity change, negative = inhibition, actives largely listed as inhibitors; AID 504339; also: % is scaled to controls: 0 for no effect and ±100 for the full control effect; nearly all actives have a fitted effect of over 50% in size
An asterisk follows results filed as active; u = inconclusive; x = not tested or not shown; ! = not confirmed by another sample; [ ] = remark or other dose. Calls follow the shape of the dose curve; as a rule, active = well fitted inhibition curve with a large enough effect; inconclusive = small, poorly fitted or top-dose-only effect; inactive = no such curve, though single readings can be large or run the other way. Potency is read from the fitted curve at half-maximal effect.

SMILES | BAZ2B block | G9a block | HP1b binding inh | L3MBTL1 block | JMJD2A Tudor
CC1CC(C)(C)NC(=S)N1CCCC(=O)NCCc1ccc(Cl)cc1 (centres undefined) | -15% | -28% | 34% | 7% | -9%
O=C(CSc1nnc(Nc2ccccc2)s1)Nc1ccc(S(=O)(=O)N2CCOCC2)cc1 | -1% | 8.9µM* | 21% | x | -11%
Nc1cc(N)cc(-c2nc3ccccc3[nH]2)c1 | 45µM* | 22µM* | -36% | -24% | u
CC(=Nc1ccccc1)c1sc2ccccc2c1O | u | u | -15% | 22% | 56µM*
COc1ccc(CNC(=O)c2ccc(-c3nc(CSc4ccc(C)cc4)c(C)o3)cc2)c(OC)c1 | -14% | -38%[59 µM] | 27% | x | -16%
COc1cc(C(=S)N2CCOCC2)cc(OC)c1OC(=O)c1ccc(F)cc1 | u | x | u | -10% | -35%
CSc1cccc(NC(=O)c2ccc(Cl)nc2)c1 | u | 18% | 41% | 3% | -2%
N#Cc1ccccc1S(=O)(=O)N1CCN(CC(O)COc2ccccc2F)CC1 (centres undefined) | 28µM* | 2.2µM* | u | x | 3.2µM*
CN(C)c1ccc([C@@H]2[C@@H]([N+](=O)[O-])[C@H]3C=Cc4ccccc4N3[C@H]2C(=O)c2ccc(Cl)cc2)cc1 | 32µM* | 7.9µM* | u | u | 45µM*
COc1ccc(CN2CCN(S(=O)(=O)c3ccc(F)cc3)CC2)c(OC)c1OC | u | 28µM* | -49% | x | 1.4µM*
O=C(CSc1n[nH]c(-c2ccccc2)n1)Nc1ccccc1O | -20% | 50µM* | 7% | x | -19%
CSc1ccc2c(c1)N(CCC1CCCCN1C)c1ccccc1S2 (centres undefined) | 32µM* | 18µM*! | u | -7% | 50µM*
CCCn1c2ccccc2c2cnn(CC(=O)NCCc3cc(OC)ccc3OC)c(=O)c21 | -5% | -27%[59 µM] | 14% | x | -11%
O=C(C1CCN(C2CC(=O)N(c3cccc(Cl)c3)C2=O)CC1)N1CCCCCC1 (centres undefined) | 3% | 10µM* | 40% | 23%[11.4 µM] | -15%
Cc1c(C)n(CCC(=O)O)c2ccccc12 | -35% | -28% | 24% | -16% | -13%
CC[N+](C)(CC)CCC/C(=N/O)C(O)(c1ccccc1)c1ccccc1 | -21% | 50µM* | 12% | 2% | u
O=C(Nc1cccnc1)c1cc(-c2ccc(Cl)c(Cl)c2)on1 | 0% | 7% | 16% | x | -9%
COc1ccc(N(CC(=O)Nc2ccc(C)c(C)c2)S(=O)(=O)c2ccc(C)cc2)cc1OC | 0% | 0%[59 µM] | -2% | x | -18%
O=C(Nc1cccc(C(F)(F)F)c1)c1cc(Br)cc2c1OCC2 | 0% | -4% | 16% | 1% | -7%
Cc1ccccc1-c1nc(C#N)c(N2CCCCC2)o1 | 22µM* | 35µM* | 45µM* | x | u
Cc1c(Cl)cccc1NC(=O)c1cnc2sc(N3CCOCC3)nn2c1=O | -7% | 9%[59 µM] | u | x | -13%
COc1ccccc1NC(=S)NNC(=O)c1ccc(Cl)cc1Cl | 9% | 20µM* | 14% | 12% | -18%
C=CCn1c(CSCc2ccccc2)nnc1SCC(=O)N1CCN(c2ccccc2)CC1 | -29% | 25µM* | 15% | u | -19%
CCn1c(O)c(C=Nc2ccccc2)n(-c2ccccc2)c1=S | 12% | 7.9µM* | 1% | x | 11%[11.4 µM]
COC(=O)Cc1n[nH]c(=O)c2ccccc12 | -3% | 30%[12.7 µM] | 26% | x | -1%
Cc1ccc(-c2cc(NC(=O)COc3c(C)cc(C)cc3C)on2)cc1 | -8% | 4%[59 µM] | 44% | x | -13%
CC(=O)N1CCc2c(sc3c2c(=O)n(-c2ccccc2)c(=O)n3CC(=O)Nc2ccccc2)C1 | -2% | 6%[59 µM] | 9% | x | 79µM*
CN1CCN(C(c2ccc(Cl)cc2Cl)c2sc3nc(-c4ccco4)nn3c2O)CC1 (centres undefined) | -35% | -34%[59 µM] | -8% | x | -21%
